Reference: PubChem BioAssay (EPA / NIEHS)
Records with an inconclusive call do not appear. Calls of active or inactive are those of the source. The calls were made as follows: active = hit-call score of the fitted dose curve at least 0.9, where 1 is the maximum; inconclusive = response in the unintended direction; inactive = score below 0.9.

biological target: rat Peripheral-type Benzodiazepine Receptor (PBR), Tspo (gene 24230) (UniProt P16257); assay: NVS_MP_rPBR: NovaScreen (NVS) Membrane Protein Assay for rat Peripheral-type Benzodiazepine Receptor (PBR) (AID 2283335)
Sequence (P16257 whole entry, looked up): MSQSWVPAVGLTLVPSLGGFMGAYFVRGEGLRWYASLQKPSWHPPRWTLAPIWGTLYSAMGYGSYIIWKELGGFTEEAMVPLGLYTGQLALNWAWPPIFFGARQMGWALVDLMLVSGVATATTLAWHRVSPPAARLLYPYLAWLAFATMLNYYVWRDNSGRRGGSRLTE
Outline: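 Competitive displacement of specific radioligand from rat kidney membrane PBR, read by filtration and scintillation after 1 h. Compounds first tested at 25 uM in duplicate, then in concentration series; signal loss relative to DMSO.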

Structure (SMILES)	AC50	outcome
O=C(O)c1cc(N=Nc2ccc(S(=O)(=O)Nc3ccccn3)cc2)ccc1O	0.655 µM (active)	–
CCn1nc(Cc2ccccc2)cc1C1CCN(C[C@H]2C[C@H](N(C)[C@@H](C(=O)O)C(C)C)C[C@@H]2c2cccc(F)c2)CC1	–	inactive
COc1cccc(-c2ccc(/C=C\CN3CCCCCC3)cc2Cl)c1	8.04 µM (active)	–
COc1ccc(-n2nc(C(F)F)cc2-c2ccc(S(C)=O)cc2)cc1 (centres undefined)	14.7 µM (active)	–
